In paper PMC7862700, “An all-to-all approach to the identification of sequence-specific readers for epigenetic DNA modifications on cytosine”:

Legend:
Assay in all cases: DAPPL (digital affinity profiling via proximity ligation, sequencing); 10 mM Tris-HCl pH 7.5, 50 mM NaCl, 1 mM DTT, 4% glycerol, room temperature, 30 min; GST-TFs on glutathione beads, 16-mer random dsDNA library, 0.1% formaldehyde crosslink after washing; high values mean tight binding
FLI1 = target: T1, FLI1 (Homo sapiens, UniProt Q01543 1-452); conditions: protein: recombinant; tags: N-terminal GST; dsDNA, one strand shown
T1 sequence: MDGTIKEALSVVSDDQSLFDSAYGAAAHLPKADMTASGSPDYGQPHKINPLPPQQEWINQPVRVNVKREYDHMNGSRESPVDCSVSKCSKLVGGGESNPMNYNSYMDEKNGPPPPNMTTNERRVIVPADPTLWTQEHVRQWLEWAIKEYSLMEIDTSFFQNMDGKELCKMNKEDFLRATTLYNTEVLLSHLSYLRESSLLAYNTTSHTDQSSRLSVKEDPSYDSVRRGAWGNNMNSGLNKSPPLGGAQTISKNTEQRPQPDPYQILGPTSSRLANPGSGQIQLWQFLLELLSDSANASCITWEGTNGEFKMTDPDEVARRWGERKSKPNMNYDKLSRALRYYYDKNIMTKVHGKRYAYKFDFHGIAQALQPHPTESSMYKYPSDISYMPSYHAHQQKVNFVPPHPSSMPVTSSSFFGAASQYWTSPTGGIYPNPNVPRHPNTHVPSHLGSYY
Summary of the method: (§1)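 Each value of binding signal is a hexamer's read frequency for a factor divided by the same hexamer's frequency in the tag-only sample. Barcoded, bead-captured GST fusions of human transcription factors made in yeast were pooled with that sample and incubated with 200 nmole of a random double-stranded 16-mer DNA library in Tris/NaCl/DTT/glycerol buffer at room temperature for 30 min. Washing, 0.1% formaldehyde crosslinking, proximity ligation, PCR and Illumina NextSeq500 sequencing followed.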

ELK1 = target: T2, ELK1 (Homo sapiens, UniProt P19419 1-428); conditions: protein: recombinant; tags: N-terminal GST; dsDNA, one strand shown
T2 sequence: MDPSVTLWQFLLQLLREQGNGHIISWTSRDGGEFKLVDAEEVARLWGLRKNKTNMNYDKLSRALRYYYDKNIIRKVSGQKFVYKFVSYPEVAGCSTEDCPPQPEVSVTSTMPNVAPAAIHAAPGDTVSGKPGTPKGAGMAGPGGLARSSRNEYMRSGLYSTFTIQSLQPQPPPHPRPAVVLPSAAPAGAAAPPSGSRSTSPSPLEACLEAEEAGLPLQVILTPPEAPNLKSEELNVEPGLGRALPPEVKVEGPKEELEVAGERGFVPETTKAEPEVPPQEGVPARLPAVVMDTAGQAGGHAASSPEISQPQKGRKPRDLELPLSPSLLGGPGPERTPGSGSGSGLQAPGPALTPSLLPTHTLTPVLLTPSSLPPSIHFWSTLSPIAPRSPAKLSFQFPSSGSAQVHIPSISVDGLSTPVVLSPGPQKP
Summary of the method: as §1

GABPA = target: T3, GABPA (Homo sapiens, UniProt Q06546 1-454); conditions: protein: recombinant; tags: N-terminal GST; dsDNA, one strand shown
T3 sequence: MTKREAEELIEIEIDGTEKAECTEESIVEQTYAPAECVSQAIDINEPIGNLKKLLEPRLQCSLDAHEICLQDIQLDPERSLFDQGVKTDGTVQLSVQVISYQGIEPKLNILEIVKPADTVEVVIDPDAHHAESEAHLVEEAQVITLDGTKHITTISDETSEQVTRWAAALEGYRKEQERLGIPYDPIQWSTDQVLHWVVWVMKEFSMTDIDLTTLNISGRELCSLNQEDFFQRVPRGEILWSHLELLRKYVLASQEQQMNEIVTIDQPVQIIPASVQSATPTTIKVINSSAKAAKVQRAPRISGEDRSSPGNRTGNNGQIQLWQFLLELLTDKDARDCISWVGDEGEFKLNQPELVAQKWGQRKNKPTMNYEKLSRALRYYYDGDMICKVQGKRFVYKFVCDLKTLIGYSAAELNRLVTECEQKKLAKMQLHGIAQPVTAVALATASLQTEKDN
Summary of the method: as §1

ERG = target: T4, ERG (Homo sapiens, UniProt P11308 1-479); conditions: protein: recombinant; tags: N-terminal GST; dsDNA, one strand shown
T4 sequence: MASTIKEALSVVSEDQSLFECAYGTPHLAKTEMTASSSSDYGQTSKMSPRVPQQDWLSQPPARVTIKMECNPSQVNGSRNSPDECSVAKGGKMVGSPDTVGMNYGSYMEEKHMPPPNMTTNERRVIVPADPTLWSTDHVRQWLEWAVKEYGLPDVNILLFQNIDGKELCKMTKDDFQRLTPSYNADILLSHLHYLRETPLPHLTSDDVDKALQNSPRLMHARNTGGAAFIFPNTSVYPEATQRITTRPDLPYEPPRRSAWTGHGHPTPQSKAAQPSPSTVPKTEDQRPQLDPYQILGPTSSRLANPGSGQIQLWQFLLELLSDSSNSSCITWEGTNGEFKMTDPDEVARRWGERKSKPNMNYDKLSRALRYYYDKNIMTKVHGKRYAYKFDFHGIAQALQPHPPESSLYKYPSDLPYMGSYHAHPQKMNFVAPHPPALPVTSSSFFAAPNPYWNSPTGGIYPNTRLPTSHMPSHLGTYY
Summary of the method: as §1

ELF1 = ELF1 (Homo sapiens, UniProt P32519 1-619); conditions: protein: recombinant; tags: N-terminal GST; dsDNA, one strand shown
Sequence of ELF1 (P32519 whole entry): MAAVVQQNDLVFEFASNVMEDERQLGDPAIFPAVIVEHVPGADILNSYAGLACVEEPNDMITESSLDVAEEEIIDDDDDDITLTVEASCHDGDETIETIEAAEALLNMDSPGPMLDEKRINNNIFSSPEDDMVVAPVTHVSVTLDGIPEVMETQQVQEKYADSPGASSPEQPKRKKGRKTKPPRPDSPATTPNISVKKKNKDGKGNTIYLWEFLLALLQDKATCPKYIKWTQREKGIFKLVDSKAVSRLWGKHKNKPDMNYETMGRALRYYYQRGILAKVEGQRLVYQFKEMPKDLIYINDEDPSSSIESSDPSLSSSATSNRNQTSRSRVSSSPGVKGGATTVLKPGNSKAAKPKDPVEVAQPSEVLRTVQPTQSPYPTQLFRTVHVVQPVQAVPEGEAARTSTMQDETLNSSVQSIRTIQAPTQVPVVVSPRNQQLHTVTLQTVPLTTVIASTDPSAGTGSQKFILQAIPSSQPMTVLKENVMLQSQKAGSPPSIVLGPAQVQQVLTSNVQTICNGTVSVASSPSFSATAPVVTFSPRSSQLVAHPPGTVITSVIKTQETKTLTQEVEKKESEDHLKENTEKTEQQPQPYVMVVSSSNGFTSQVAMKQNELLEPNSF
Summary of the method: as §1

EHF = target: T5, EHF (Homo sapiens, UniProt Q9NZC4 1-300); conditions: protein: recombinant; tags: N-terminal GST; dsDNA, one strand shown
T5 sequence: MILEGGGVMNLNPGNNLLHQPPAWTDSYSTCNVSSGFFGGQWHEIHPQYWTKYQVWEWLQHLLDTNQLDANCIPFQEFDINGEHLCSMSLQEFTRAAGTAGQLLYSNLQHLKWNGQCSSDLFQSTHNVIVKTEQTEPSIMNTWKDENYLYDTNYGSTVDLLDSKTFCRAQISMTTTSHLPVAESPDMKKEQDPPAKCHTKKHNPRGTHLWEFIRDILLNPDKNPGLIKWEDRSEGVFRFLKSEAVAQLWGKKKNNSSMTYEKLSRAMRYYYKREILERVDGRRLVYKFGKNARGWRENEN
Summary of the method: as §1

SPI1 = SPI1 (Homo sapiens, UniProt P17947 1-270); conditions: protein: recombinant; tags: N-terminal GST; dsDNA, one strand shown
Summary of the method: as §1

SPIB = SPIB (Homo sapiens, UniProt Q01892 1-262); conditions: protein: recombinant; tags: N-terminal GST; dsDNA, one strand shown
Sequence of SPIB (Q01892 whole entry): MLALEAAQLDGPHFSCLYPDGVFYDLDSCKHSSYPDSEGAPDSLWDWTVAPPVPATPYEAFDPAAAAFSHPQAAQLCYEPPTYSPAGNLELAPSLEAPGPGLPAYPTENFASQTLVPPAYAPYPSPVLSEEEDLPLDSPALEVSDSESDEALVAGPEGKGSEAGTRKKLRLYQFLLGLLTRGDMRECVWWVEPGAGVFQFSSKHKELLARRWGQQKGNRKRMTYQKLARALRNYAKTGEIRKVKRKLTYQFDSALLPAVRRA
Summary of the method: as §1

ELK3 = target: T6, ELK3 (Homo sapiens, UniProt P41970 1-407); conditions: protein: recombinant; tags: N-terminal GST; dsDNA, one strand shown
T6 sequence: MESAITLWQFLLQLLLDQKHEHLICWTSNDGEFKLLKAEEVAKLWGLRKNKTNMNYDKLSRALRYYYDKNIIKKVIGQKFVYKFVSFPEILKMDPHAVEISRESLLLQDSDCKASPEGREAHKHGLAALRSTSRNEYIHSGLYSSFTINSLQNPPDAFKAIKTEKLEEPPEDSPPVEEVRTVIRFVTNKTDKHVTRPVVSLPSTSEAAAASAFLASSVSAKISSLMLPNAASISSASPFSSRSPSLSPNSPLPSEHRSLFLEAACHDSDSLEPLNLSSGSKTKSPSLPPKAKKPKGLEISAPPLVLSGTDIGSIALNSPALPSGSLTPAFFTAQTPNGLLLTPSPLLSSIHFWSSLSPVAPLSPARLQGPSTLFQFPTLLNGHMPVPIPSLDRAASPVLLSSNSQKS
Summary of the method: as §1

FEV = target: T7, FEV (Homo sapiens, UniProt Q99581 1-238); conditions: protein: recombinant; tags: N-terminal GST; dsDNA, one strand shown
T7 sequence: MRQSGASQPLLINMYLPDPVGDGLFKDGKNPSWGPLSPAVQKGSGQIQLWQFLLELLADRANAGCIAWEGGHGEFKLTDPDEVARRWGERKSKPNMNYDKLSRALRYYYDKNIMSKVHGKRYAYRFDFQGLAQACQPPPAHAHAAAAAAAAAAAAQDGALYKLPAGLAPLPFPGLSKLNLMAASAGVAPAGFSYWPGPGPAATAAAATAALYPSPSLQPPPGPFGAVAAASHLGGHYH
Summary of the method: as §1

ETV5 = ETV5 (Homo sapiens, UniProt P41161 1-510); conditions: protein: recombinant; tags: N-terminal GST; dsDNA, one strand shown
Sequence of ETV5 (P41161 whole entry): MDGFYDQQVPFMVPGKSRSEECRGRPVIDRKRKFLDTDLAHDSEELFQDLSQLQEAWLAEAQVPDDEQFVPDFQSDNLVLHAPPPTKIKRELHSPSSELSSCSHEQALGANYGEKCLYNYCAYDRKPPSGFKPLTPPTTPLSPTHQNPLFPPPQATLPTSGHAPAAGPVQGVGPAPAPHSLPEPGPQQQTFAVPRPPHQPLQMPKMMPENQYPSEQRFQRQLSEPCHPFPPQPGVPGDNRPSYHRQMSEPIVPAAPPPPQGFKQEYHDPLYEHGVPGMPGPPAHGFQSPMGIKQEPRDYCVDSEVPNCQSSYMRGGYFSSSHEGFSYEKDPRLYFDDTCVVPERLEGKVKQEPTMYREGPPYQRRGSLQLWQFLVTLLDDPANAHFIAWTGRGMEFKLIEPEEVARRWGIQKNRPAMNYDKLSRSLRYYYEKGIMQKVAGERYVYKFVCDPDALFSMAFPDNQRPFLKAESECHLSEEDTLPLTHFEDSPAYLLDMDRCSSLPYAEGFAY
Summary of the method: as §1

HSF1 = HSF1 (Homo sapiens, UniProt Q00613 1-529); conditions: protein: recombinant; tags: N-terminal GST; chain copies: 3; dsDNA, one strand shown
Sequence of HSF1 (Q00613 whole entry): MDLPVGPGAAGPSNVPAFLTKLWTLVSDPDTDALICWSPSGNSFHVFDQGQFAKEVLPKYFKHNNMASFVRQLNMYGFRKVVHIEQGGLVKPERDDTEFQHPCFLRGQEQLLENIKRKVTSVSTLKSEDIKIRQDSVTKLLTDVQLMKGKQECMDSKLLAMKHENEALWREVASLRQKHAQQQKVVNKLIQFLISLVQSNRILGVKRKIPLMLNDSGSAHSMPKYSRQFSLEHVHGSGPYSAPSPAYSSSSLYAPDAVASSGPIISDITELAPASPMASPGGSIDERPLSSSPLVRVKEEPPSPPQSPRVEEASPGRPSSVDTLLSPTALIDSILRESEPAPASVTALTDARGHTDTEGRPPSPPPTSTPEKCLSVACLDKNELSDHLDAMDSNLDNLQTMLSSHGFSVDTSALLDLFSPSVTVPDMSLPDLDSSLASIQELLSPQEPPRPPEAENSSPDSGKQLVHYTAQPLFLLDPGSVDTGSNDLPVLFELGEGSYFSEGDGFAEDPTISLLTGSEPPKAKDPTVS
Summary of the method: as §1

SPIC = target: T8, SPIC (Homo sapiens, UniProt Q8N5J4 1-248); conditions: protein: recombinant; tags: N-terminal GST; dsDNA, one strand shown
T8 sequence: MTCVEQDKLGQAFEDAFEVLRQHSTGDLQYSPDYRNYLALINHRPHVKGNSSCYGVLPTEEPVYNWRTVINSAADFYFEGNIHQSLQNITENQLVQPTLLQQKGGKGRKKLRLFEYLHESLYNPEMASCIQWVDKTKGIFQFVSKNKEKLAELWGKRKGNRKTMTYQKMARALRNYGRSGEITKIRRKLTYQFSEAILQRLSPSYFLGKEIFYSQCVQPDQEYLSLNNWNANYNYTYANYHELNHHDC
Summary of the method: as §1

ELF4 = ELF4 (Homo sapiens, UniProt Q99607 1-663); conditions: protein: recombinant; tags: N-terminal GST; dsDNA, one strand shown
Sequence of ELF4 (Q99607 whole entry): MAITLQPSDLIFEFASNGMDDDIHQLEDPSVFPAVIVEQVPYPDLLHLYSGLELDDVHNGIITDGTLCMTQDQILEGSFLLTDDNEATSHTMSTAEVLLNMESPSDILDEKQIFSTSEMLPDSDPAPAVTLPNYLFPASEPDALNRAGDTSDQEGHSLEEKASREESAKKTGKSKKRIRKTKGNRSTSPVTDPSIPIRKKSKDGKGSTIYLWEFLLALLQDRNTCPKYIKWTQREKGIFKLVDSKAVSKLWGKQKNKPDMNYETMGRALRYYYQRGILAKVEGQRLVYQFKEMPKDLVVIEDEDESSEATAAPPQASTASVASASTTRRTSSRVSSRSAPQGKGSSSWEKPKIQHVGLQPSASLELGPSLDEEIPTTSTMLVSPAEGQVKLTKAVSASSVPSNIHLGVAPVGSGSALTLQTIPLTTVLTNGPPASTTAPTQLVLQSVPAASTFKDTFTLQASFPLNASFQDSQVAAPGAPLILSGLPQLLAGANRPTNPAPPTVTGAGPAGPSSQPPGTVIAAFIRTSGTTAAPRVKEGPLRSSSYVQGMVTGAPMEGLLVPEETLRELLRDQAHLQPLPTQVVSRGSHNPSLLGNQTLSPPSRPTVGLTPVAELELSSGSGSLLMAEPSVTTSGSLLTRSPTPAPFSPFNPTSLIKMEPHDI
Summary of the method: as §1

ELK4 = target: T9, ELK4 (Homo sapiens, UniProt P28324-2 1-405); conditions: protein: recombinant; tags: N-terminal GST; dsDNA, one strand shown
T9 sequence: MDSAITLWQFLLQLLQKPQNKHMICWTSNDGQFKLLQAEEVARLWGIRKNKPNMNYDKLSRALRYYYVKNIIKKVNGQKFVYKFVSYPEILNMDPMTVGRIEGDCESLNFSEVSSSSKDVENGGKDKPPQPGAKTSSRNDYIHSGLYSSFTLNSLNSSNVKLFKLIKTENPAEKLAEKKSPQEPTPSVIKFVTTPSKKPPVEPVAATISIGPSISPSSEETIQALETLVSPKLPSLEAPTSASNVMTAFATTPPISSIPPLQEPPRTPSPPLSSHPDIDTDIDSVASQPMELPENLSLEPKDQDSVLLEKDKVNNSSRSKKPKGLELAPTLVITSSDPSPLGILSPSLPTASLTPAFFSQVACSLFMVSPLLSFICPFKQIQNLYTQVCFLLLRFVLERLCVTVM
Summary of the method: as §1

ETV2 = target: T10, ETV2 (Homo sapiens, UniProt O00321 1-342); conditions: protein: recombinant; tags: N-terminal GST; dsDNA, one strand shown
T10 sequence: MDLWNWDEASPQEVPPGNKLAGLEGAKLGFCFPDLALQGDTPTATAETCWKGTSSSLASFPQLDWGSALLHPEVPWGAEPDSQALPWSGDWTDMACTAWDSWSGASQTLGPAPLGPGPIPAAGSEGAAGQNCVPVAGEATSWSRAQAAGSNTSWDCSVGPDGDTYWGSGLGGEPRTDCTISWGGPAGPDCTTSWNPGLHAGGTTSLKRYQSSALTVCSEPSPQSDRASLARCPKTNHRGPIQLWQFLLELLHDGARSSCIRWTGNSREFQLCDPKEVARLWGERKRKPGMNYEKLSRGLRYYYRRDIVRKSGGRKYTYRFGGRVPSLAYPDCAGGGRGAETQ
Summary of the method: as §1

ELF3 = target: T11, ELF3 (Homo sapiens, UniProt P78545 1-371); conditions: protein: recombinant; tags: N-terminal GST; dsDNA, one strand shown
T11 sequence: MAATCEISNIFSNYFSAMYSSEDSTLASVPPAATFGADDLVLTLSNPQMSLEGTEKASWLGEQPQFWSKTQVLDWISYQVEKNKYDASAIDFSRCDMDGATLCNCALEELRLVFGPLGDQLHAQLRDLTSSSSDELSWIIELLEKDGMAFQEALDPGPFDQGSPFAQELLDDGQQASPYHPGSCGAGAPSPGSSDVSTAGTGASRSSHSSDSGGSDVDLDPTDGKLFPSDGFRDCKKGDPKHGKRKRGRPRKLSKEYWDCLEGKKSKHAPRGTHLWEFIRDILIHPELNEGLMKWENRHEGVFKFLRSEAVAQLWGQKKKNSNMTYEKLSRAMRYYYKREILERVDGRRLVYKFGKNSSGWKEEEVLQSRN
Summary of the method: as §1

CRX = CRX (Homo sapiens, UniProt O43186 1-299); conditions: protein: recombinant; tags: N-terminal GST; dsDNA, one strand shown
Sequence of CRX (O43186 whole entry): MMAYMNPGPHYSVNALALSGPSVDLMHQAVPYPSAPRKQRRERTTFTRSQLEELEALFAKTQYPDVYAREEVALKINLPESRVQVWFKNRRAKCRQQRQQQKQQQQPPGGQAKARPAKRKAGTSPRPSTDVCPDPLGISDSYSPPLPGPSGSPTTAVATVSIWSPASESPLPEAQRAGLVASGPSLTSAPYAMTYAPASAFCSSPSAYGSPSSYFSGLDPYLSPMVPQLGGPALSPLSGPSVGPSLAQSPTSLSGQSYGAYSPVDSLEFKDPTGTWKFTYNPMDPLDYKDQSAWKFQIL
Summary of the method: as §1

ETV1 = ETV1 (Homo sapiens, UniProt P50549 1-477); conditions: protein: recombinant; tags: N-terminal GST; dsDNA, one strand shown
Sequence of ETV1 (P50549 whole entry): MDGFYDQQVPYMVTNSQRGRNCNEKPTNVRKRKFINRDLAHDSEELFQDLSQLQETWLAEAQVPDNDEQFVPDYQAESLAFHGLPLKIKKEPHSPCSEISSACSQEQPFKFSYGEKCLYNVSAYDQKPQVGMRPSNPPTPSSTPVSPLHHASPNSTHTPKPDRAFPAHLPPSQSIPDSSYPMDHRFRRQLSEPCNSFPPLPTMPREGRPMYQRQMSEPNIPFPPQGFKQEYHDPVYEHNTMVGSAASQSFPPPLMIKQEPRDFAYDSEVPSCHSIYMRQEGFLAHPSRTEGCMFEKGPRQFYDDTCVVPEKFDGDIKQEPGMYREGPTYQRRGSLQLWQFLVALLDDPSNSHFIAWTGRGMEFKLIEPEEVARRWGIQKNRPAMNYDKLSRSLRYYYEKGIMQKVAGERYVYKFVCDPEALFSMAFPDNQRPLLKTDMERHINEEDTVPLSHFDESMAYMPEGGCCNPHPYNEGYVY
Summary of the method: as §1

Sequence: AATCAC
- binding signal (FLI1): 1.03 fold enrichment (6-mer frequency, TF over GST control)
- binding signal (ELK1): 1.08 fold enrichment (6-mer frequency, TF over GST control)
- binding signal (GABPA): 1.15 fold enrichment (6-mer frequency, TF over GST control)
- binding signal (ERG): 1.08 fold enrichment (6-mer frequency, TF over GST control)
- binding signal (ELF1): 1.14 fold enrichment (6-mer frequency, TF over GST control)
- binding signal (EHF): 1.08 fold enrichment (6-mer frequency, TF over GST control)
- binding signal (SPI1): 1.12 fold enrichment (6-mer frequency, TF over GST control)
- binding signal (SPIB): 1.07 fold enrichment (6-mer frequency, TF over GST control)
- binding signal (ELK3): 1.12 fold enrichment (6-mer frequency, TF over GST control)
- binding signal (FEV): 1.09 fold enrichment (6-mer frequency, TF over GST control)
- binding signal (ETV5): 1.14 fold enrichment (6-mer frequency, TF over GST control)
- binding signal (HSF1): 1.08 fold enrichment (6-mer frequency, TF over GST control)
- binding signal (SPIC): 1.08 fold enrichment (6-mer frequency, TF over GST control)
- binding signal (ELF4): 1.09 fold enrichment (6-mer frequency, TF over GST control)
- binding signal (ELK4): 1.11 fold enrichment (6-mer frequency, TF over GST control)
- binding signal (ETV2): 1.18 fold enrichment (6-mer frequency, TF over GST control)
- binding signal (ELF3): 1.12 fold enrichment (6-mer frequency, TF over GST control)
- binding signal (CRX): 1.3 fold enrichment (6-mer frequency, TF over GST control)
- binding signal (ETV1): 1.08 fold enrichment (6-mer frequency, TF over GST control)
